# About 7,900 targets were measured; listed, in parts, are those with a hit and a random draw of the rest. About 0.6% of all pairs of compound and target were hits. Values without a mark were called inactive.
# How the values were obtained:
# Test in all cases: log2 fold change, soluble protein after heating vs DMSO (PISA); higher = thermal stabilisation; K562 cells, 10 uM, 30 min; active = over 0.2 and 3.5 SD of the protein, either way, in both replicates (recomputed)
# erlotinib = compound: C#Cc1cccc(Nc2ncnc3cc(OCCOC)c(OCCOC)cc23)c1 [erlotinib]
# Summary of the method: (§1)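 K562 cells at 2×10^6 cells/mL were treated for 30 min with 10 μM compound, and aliquots were heated for 3 min over 48°C-58°C before pooling. Extraction used PBS with 0.5% NP-40 at 4°C, and soluble protein was the supernatant after 21,000xg for 90 min, measured by TMTpro 16plex LC-MS/MS with channel sums equalised. Thermal stability values, relative to control samples and from duplicates, are log2 fold changes.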
# [1] = compound: C/C(=N\NC(=O)C1=CC(=CC=C1)S(=O)(=O)N2CCOCC2)/C3=C(C=CC(=C3)Cl)O
# Summary of the method: as §1
# [2] = compound: C1=CC(=C(C=C1Cl)C2=NC3=NC=CN=C3C(=N2)NC4=CC=NC=C4)F
# Summary of the method: as §1
# [3] = compound: C1=CC(=CC=C1C2=NC3=C(N2)C=C(C=C3)C(=O)N)OC4=CC=C(C=C4)Cl
# Summary of the method: as §1
# [4] = compound: C1=CC2=C(C=CC(=C2)/C=C\3/C(=O)NC(=NCC4=CC=CS4)S3)N=C1
# Summary of the method: as §1
# [5] = compound: C1=CC2=NC=CN=C2C=C1/C=C/3\C(=O)NC(=O)S3
# Summary of the method: as §1
# [6] = compound: C1=CC=C(C=C1)C2=NC(=C(N2)C3=CC=NC=C3)C4=CC(=C(C=C4)Cl)O
# Summary of the method: as §1
# [7] = compound: C1=CC=C2C(=C1)C3=NNC4=CC=CC(=C43)C2=O
# Summary of the method: as §1
# [8] = compound: C1CCN(C1)C(=O)NC2=CC=CC(=C2)NC3=NC=C(C(=N3)NCCC4=CN=CN4)Br
# Summary of the method: as §1
# [9] = compound: C1CN(CCC1(CC2=CC=C(C=C2)Cl)N)C3=NC=NC4=C3C=CN4
# Summary of the method: as §1
# IRAK-1-4 Inhibitor I = compound: C1COCCN1CCN2C3=CC=CC=C3N=C2NC(=O)C4=CC(=CC=C4)[N+](=O)[O-] [IRAK-1-4 Inhibitor I]
# Summary of the method: as §1
# ibrutinib = compound: C=CC(=O)N1CCC[C@@H](n2nc(-c3ccc(Oc4ccccc4)cc3)c3c(N)ncnc32)C1 [ibrutinib]
# Summary of the method: as §1
# [10] = compound: CC(=O)c1cnc2ccc(-c3cc(Cl)c(O)c(Cl)c3)nc2c1N[C@H]1CC[C@H](CN(C)C)CC1
# Summary of the method: as §1
# ralimetinib = compound: CC(C)(C)Cn1c(N)nc2ccc(-c3[nH]c(C(C)(C)C)nc3-c3ccc(F)cc3)nc21 [ralimetinib]
# Summary of the method: as §1
# [11] = compound: CC(C)(O)CC(=O)NCCn1ccc2ncnc(Nc3ccc(Oc4cccc(C(F)(F)F)c4)c(Cl)c3)c21
# Summary of the method: as §1
# [12] = compound: CC(C)C1=C2N=C(C=C(N2N=C1)NCC3=CC=CC=C3)NCCCCCCN
# Summary of the method: as §1
# [13] = compound: CC(C)C[C@@H](C=O)NC(=O)[C@H](CC(C)C)NC(=O)[C@H](CC(C)C)NC(=O)OCc1ccccc1
# Summary of the method: as §1
# pinometostat = compound: CC(C)N(C[C@H]1O[C@@H](n2cnc3c(N)ncnc32)[C@H](O)[C@@H]1O)[C@H]1C[C@@H](CCc2nc3cc(C(C)(C)C)ccc3[nH]2)C1 [pinometostat]
# Summary of the method: as §1
# [14] = compound: CC1=C(C(CC(=O)N1)C2=CC=C(C=C2)C(F)(F)F)C(=O)NC3=C(C=C4C(=C3)C=NN4)F
# Summary of the method: as §1
# [15] = compound: CC1=C(C2=C(C=C1)C(=O)C3=CC=CC=C3N2CCCN)C
# Summary of the method: as §1
# Chain of UniProt P50336 (P50336 whole entry, looked up): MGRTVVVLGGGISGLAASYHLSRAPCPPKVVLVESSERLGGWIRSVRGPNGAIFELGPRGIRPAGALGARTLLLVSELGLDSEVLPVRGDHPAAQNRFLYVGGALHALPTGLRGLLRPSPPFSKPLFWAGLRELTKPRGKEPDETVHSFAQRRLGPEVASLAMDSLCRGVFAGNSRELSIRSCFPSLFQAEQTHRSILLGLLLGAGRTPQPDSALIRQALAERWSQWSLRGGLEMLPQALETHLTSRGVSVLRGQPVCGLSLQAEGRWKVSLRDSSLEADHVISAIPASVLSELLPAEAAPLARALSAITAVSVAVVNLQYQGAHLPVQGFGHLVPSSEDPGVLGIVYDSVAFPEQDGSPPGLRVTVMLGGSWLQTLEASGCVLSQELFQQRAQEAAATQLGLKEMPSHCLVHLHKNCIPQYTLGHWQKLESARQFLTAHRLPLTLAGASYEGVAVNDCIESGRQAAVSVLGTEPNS
# Chain of UniProt P51665 (P51665 whole entry, looked up): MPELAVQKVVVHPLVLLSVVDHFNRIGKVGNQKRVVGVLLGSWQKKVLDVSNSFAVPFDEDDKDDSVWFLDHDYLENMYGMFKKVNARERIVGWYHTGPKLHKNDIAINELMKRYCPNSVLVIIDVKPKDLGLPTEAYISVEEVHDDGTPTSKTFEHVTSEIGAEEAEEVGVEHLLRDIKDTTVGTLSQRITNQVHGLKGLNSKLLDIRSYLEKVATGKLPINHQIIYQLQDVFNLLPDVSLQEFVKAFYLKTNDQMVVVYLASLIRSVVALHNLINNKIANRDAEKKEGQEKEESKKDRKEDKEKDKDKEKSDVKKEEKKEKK
# Chain of UniProt O96013 (O96013 whole entry, looked up): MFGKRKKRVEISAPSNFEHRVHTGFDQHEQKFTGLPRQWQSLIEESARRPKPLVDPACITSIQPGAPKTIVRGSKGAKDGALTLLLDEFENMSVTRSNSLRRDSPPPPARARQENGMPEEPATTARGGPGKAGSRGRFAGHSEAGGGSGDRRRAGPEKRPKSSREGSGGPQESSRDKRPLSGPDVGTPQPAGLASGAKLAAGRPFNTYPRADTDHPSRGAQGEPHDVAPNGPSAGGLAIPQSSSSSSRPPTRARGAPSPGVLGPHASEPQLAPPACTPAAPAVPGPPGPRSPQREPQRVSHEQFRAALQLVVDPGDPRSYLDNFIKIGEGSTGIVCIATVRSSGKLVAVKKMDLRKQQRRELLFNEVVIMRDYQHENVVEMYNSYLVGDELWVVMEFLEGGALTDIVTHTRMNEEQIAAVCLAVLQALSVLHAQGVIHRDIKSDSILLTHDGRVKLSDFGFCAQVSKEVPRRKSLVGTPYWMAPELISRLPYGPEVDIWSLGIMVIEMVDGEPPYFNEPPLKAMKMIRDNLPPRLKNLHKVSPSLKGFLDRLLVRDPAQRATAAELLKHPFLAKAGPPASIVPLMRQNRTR
# Chain of UniProt Q9H307 (Q9H307 whole entry, looked up): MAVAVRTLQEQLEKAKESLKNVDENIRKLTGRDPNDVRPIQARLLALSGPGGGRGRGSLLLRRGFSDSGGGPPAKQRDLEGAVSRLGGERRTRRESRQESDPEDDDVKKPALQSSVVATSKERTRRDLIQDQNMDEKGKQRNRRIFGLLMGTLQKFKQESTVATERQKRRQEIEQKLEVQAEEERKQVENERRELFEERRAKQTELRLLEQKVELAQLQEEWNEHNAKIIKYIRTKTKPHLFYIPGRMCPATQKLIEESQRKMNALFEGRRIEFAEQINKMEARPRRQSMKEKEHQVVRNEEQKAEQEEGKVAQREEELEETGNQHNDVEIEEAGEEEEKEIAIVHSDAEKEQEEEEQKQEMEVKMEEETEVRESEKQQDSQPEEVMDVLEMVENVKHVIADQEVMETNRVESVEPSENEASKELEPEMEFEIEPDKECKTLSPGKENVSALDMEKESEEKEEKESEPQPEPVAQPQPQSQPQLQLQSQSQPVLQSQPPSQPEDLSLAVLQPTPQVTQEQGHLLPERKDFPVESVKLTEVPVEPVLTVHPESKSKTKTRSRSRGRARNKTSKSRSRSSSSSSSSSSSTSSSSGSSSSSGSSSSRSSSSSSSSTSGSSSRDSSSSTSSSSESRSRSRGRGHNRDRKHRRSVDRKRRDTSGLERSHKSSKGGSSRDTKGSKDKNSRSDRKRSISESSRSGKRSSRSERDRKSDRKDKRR
# Chain of UniProt P19174 (P19174 whole entry, looked up): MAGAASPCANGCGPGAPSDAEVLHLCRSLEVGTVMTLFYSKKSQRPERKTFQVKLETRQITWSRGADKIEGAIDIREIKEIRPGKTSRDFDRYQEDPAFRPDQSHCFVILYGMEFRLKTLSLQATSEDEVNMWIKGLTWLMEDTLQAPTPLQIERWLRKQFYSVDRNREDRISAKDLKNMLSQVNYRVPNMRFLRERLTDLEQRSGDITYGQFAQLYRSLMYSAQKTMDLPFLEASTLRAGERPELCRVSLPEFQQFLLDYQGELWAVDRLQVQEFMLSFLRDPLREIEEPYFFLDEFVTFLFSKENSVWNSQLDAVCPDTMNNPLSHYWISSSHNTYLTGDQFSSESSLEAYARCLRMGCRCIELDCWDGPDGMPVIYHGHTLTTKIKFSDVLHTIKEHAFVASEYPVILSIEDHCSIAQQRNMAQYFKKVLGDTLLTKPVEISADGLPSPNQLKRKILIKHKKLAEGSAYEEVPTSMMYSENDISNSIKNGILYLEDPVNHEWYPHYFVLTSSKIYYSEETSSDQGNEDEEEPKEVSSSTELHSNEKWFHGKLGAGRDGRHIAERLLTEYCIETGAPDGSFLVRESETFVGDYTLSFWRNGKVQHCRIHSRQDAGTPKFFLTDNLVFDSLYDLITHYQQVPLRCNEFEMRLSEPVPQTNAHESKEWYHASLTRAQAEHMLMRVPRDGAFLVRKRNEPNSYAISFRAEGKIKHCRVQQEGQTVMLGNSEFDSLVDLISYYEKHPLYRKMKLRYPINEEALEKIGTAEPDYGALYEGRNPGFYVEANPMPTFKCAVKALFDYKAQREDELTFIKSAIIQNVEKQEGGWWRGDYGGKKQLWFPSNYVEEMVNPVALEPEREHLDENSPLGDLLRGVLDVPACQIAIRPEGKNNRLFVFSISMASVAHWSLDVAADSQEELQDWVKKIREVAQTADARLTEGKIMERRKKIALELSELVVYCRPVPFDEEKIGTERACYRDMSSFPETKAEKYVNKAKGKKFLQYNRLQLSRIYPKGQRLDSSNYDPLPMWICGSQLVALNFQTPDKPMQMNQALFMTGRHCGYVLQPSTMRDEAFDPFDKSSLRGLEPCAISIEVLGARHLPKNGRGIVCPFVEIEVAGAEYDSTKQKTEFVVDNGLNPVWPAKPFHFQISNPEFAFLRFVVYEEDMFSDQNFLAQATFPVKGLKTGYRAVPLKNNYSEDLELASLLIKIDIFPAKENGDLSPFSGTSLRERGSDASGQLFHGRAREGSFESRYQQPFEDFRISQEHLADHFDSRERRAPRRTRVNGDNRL
# Chain of UniProt Q86TB9 (Q86TB9 whole entry, looked up): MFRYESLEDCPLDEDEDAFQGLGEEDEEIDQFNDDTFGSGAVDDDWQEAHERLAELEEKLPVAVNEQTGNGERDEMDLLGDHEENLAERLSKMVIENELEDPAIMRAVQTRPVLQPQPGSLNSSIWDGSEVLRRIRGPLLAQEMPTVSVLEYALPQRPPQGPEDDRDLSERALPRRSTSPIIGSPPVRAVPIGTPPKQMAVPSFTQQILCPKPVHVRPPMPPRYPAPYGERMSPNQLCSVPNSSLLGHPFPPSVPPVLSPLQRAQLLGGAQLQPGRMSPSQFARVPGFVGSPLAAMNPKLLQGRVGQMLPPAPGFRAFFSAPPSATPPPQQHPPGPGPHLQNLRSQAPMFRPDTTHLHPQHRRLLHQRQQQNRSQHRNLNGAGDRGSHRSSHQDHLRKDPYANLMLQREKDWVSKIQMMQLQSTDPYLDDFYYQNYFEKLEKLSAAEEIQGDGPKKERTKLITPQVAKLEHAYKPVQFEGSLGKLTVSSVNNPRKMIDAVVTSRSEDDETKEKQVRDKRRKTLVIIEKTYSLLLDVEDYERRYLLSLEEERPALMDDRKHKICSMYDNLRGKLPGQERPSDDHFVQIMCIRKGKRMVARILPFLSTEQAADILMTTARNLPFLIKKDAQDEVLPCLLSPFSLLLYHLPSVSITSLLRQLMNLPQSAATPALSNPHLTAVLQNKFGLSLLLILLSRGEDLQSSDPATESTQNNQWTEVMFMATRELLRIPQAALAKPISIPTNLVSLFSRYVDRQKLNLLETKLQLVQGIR
Target,log2 fold change (erlotinib),log2 fold change [1],log2 fold change [2],log2 fold change [3],log2 fold change [4],log2 fold change [5],log2 fold change [6],log2 fold change [7],log2 fold change [8],log2 fold change [9],log2 fold change (IRAK-1-4 Inhibitor I),log2 fold change (ibrutinib),log2 fold change [10],log2 fold change (ralimetinib),log2 fold change [11],log2 fold change [12],log2 fold change [13],log2 fold change (pinometostat),log2 fold change [14],log2 fold change [15]
PSMD7 (UniProt P51665),-0.074,-0.1,-0.045,-0.023,-0.015,-0.072,0.02,-0.009,0.044,-0.01,0.055,-0.006,0.028,0.01,0.057,0.019,-0.216 (active),0.066,0.034,-0.029
PLCG1 isoform 2 (UniProt P19174),0.052,-0.054,-0.09,0.067,0.119,0.029,0.006,0.017,0.052,-0.06,-0.079,0.03,0.041,-0.042,-0.362 (active),-0.23,0.007,0.069,0.023,-0.027
PIK3CD (UniProt O00329),-0.044,-0.224,0.095,0.181,0.114,0.241,-0.052,-0.063,-0.077,-0.013,0.005,-0.137,0.237,0.032,-0.391,0.104,0.116,-0.024,–,0.259
PAK4 (UniProt O96013),0.155,-0.066,0.017,-0.04,0.015,0.048,-0.068,-0.013,0.062,-0.03,0.038,-0.032,0.173,-0.084,0,0.015,0.07,0.016,-0.052,0.049
PTPA (UniProt A6PVN8),-0.061,0.21,-0.107,0.367,0.088,0.031,0.063,0.065,0.01,0.031,–,0.063,-0.241,-0.07,-0.052,0.122,-0.002,–,0.026,-0.104
PNN (UniProt Q9H307),0.007,-0.001,0.032,0.024,0.025,0.085,-0.107,-0.11,–,–,0.051,-0.047,-0.134,0.032,0.004,-0.146,0.145,0.124,0.056,–
PPOX (UniProt P50336),0.112,0.415,0.156,0.416,0.039,-0.004,0.095,0.013,0.051,-0.011,0.095,0.136,-0.151,0.077,0.187,-0.217,-0.008,-0.039,-0.095,-0.009
PATL1 (UniProt Q86TB9),0.044,0.13,-0.021,0.048,0.01,-0.233,-0.075,0.029,-0.071,-0.052,-0.026,-0.173,-0.312,0.079,-0.024,-0.298,0.033,0.143,–,0.038

# — the supplement of paper PMC10849652
